Results as given in PubChem BioAssay (NCI).
This is part of a sample that, as a whole, favours compounds with a hit. Of some 83,000 tested, about 20% had one in any assay.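 96-well plates, one dose, 48 hours. Percent growth reported; active if below 10.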 Active and inactive are the calls of the source.

What was measured:
Assay in all cases: NCI-60 one-dose screen, 48 h (100 = growth as untreated, 0 = no growth, -100 = all killed)
Details in all cases: 10 µM
[1] = test system: DU-145 prostate
[2] = test system: K-562 leukemia
[3] = test system: MALME-3M melanoma
[4] = test system: MDA-MB-231 breast
[5] = test system: RXF 393 renal
[6] = test system: SF-268 CNS
[7] = test system: SF-295 CNS
[8] = test system: SF-539 CNS
[9] = test system: UACC-257 melanoma
[10] = test system: M14 melanoma
[11] = test system: HCT-15 colon
[12] = test system: HT29 colon
[13] = test system: SNB-75 CNS
[14] = test system: SNB-19 CNS
[15] = test system: U251 CNS
[16] = test system: PC-3 prostate
[17] = test system: SK-MEL-5 melanoma
[18] = test system: UACC-62 melanoma
[19] = test system: LOX IMVI melanoma
[20] = test system: SK-MEL-28 melanoma

Measured: growth

COc1ccc(-c2cc(-c3ccccc3)nc(SCCCC(=O)NO)n2)cc1
inactive: [11] 10.8% | [14] 10.6% | [20] 19.2%
active: [1] 1.16% | [2] 6.74% | [3] -9.2% | [4] -0.784% | [5] -40.8% | [6] -18.8% | [7] -39.6% | [8] 0.299% | [9] -3.3% | [10] -21.8% | [12] 5.87% | [13] -20.1% | [15] -24.5% | [16] 9.65% | [17] -57.8% | [18] -65.9% | [19] -65.4%

S=C(NCc1ccccc1)NCc1ccccc1
inactive: [1] 107% | [2] 98.7% | [3] 95.3% | [4] 100% | [5] 101% | [6] 95.8% | [7] 95.8% | [8] 101% | [9] 81.9% | [10] 101% | [11] 107% | [12] 97% | [13] 82.2% | [14] 95.1% | [15] 91.6% | [16] 84.3% | [17] 98.3% | [18] 102% | [19] 95.6% | [20] 107%

COc1cc(C)ccc1Oc1nc(Nc2ccc(N3CCOCC3)cc2)ncc1NC(=O)Nc1cc(C(F)(F)F)cc(C(F)(F)F)c1
active: [5] -27.6%
inactive: [1] 23.3% | [2] 40.3% | [3] 108% | [4] 51.5% | [6] 49.7% | [7] 60.2% | [8] 65.6% | [9] 84.3% | [10] 73% | [11] 66.6% | [12] 63.8% | [13] 65.9% | [14] 61.4% | [15] 53.1% | [16] 38.1% | [17] 82.6% | [18] 82.6% | [19] 47.1% | [20] 94%

COc1cccc(CNc2cccc3cn[nH]c23)c1O
inactive: [1] 100% | [2] 126% | [3] 88.3% | [4] 72.8% | [5] 113% | [6] 106% | [7] 108% | [8] 94.7% | [9] 99% | [10] 98.7% | [11] 93.4% | [12] 99.7% | [13] 82% | [14] 96.5% | [15] 92.9% | [16] 84.5% | [17] 82.2% | [18] 85.6% | [19] 90.4% | [20] 100%

O=C(CCCSc1nc(-c2ccccc2)cc(-c2ccc(Cl)cc2)n1)NO
active: [2] 8.59% | [3] 4.49% | [5] -19.2% | [7] 4.46% | [8] -27.2% | [9] 8.34% | [10] 5.54% | [13] 5.53% | [17] -27.7% | [18] -15.3% | [19] -3.49%
inactive: [1] 14.2% | [4] 17.7% | [6] 14.3% | [11] 18.5% | [12] 20.3% | [14] 20.1% | [15] 16.8% | [16] 20.6% | [20] 30.9%

CCOC(=O)c1cocc1C(=O)O
inactive: [1] 113% | [2] 92.6% | [3] 106% | [4] 118% | [5] 114% | [6] 108% | [7] 101% | [8] 107% | [9] 103% | [10] 103% | [11] 103% | [12] 110% | [13] 83.3% | [14] 107% | [15] 103% | [16] 112% | [17] 104% | [18] 116% | [19] 103% | [20] 104%

CCOC(=O)c1cc(C(=O)c2ccc(OC)c(OC)c2)n2ccncc12
inactive: [1] 102% | [2] 87.5% | [3] 112% | [4] 91.4% | [5] 106% | [6] 109% | [7] 102% | [8] 99.3% | [9] 102% | [10] 102% | [11] 89.9% | [12] 84.6% | [13] 104% | [14] 98% | [15] 105% | [16] 80.6% | [17] 89.4% | [18] 94% | [19] 77.7% | [20] 115%

O=C1c2ccccc2C(=O)c2c1ccc(C(Br)Br)c2Cl
inactive: [1] 33.1% | [5] 36.2% | [7] 90.5% | [8] 69.9% | [9] 100% | [10] 10.7% | [11] 44% | [12] 52.5% | [13] 91.4% | [14] 42.9% | [16] 40.5% | [17] 74% | [18] 47.2% | [20] 92.3%
active: [2] -28.9% | [3] -70.9% | [4] -41.9% | [6] -19.1% | [15] -26% | [19] -84.4%
